Common to all, as to parameters: scale not given: direction of the effect not stated beside the values
The target of assay [1] is Protein translocase subunit SecA (Escherichia coli (strain K12)) (UniProt P10408). Description: Assay to Identify E. coli SecA ATPase Inhibitors. In kind it is functional. As to conditions: 30 µM.
Assay [2] addresses T1, Ubiquitin-activating enzyme e1, putative (Leishmania donovani (strain BPK282A1)) (UniProt E9BSI1).
T1 sequence (whole entry): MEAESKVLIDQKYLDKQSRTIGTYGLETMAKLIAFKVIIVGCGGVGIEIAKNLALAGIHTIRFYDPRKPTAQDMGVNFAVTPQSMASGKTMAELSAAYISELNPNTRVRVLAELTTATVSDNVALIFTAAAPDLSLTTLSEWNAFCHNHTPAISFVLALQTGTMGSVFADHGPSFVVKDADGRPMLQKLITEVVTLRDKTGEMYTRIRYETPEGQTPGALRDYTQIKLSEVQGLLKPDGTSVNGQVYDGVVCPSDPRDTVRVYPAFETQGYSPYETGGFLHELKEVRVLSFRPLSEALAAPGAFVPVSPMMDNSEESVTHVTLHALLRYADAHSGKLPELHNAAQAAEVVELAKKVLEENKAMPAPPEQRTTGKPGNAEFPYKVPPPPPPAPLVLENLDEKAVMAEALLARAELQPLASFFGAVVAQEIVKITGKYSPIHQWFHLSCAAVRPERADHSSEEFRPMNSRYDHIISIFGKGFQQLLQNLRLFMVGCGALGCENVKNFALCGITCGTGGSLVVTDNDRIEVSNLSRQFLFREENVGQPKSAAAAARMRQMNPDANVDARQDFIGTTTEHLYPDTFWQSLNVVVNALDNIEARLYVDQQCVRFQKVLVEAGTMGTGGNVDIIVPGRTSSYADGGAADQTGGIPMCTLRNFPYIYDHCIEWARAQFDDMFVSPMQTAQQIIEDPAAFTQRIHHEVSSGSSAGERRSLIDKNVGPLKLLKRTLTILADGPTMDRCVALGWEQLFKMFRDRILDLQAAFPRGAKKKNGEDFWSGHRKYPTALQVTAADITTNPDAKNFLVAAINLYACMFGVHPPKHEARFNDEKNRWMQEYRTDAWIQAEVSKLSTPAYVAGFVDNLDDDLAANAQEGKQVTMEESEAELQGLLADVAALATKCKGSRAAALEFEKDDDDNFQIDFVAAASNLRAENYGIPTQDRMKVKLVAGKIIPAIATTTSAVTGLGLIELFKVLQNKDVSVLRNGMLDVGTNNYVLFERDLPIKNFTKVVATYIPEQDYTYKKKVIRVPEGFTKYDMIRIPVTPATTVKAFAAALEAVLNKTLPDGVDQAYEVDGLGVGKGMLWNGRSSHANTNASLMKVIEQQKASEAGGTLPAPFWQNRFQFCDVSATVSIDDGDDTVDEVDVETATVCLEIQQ
The assay can be described thus: Leishmania donovani Ubiquitin Activating Enzyme (LdE1). In kind it is functional. As to conditions: 30 µM.

In assay [3] the target is AMP-activated protein kinase, AMPK (Homo sapiens) (UniProt P54646+O43741+P54619+Q9UGJ0+Q9Y478+Q13131+Q9UGI9). The assay can be described thus: AMP-dependent Kinase enzyme assay. An in vitro enzyme assay that detects ADP turnover that is directly proportional to AMPK activity. This uses naive AMPK that is activated during the assay with MK-8722. In kind it is functional. As to conditions: 30 µM.

Assay [4] deals with Sialic acid-binding Ig-like lectin 9 (Homo sapiens) (UniProt Q9Y336). The assay can be described thus: Hs-Siglec9 ALPHAscreen SOP 20170721. Conditions: 10 µM.
Sialic acid-binding Ig-like lectin 9 (Homo sapiens), sequence (Q9Y336 whole entry): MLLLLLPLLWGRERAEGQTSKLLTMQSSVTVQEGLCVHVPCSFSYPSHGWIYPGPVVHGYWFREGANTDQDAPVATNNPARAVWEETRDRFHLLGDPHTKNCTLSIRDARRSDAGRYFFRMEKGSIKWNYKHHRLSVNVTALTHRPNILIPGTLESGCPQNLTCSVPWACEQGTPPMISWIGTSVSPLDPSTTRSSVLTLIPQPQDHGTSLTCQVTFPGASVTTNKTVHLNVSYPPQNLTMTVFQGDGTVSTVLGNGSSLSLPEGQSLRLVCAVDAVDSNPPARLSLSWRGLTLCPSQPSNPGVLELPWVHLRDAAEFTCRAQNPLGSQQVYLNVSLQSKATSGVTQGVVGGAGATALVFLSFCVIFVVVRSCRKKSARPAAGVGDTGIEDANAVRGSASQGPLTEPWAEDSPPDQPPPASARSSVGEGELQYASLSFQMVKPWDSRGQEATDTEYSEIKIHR
The next assay deals with Trypanosoma cruzi. Description: Trypanosoma cruzi phosphomannomutase and mannose-1-phosphate guanylyltransferase assay. Conditions: 10 µM. In kind it is functional.
Assay [5] has as its target T2, Arginase-2, mitochondrial (Homo sapiens) (UniProt P78540).
T2 sequence (whole entry): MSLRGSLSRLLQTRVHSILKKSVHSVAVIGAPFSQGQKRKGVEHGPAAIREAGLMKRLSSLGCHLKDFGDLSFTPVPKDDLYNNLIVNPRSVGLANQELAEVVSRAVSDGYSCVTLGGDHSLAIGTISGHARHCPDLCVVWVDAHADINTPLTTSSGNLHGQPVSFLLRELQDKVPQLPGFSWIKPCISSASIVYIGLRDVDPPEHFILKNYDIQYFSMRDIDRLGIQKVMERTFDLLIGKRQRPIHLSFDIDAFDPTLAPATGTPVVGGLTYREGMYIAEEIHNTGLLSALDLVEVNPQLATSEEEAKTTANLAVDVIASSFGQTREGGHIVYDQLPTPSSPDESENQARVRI
The assay can be described thus: in vitro enzyme assay to detect the production of urea directly proportional to the activity of Arginase II. Further: in the data most compounds retested in dose-response had high values. Format: functional. As to conditions: 33.3 µM.

Assay [6] concerns the target T3, Proteasome subunit beta (Trypanosoma cruzi) (UniProt O96673).
T3 sequence (whole entry): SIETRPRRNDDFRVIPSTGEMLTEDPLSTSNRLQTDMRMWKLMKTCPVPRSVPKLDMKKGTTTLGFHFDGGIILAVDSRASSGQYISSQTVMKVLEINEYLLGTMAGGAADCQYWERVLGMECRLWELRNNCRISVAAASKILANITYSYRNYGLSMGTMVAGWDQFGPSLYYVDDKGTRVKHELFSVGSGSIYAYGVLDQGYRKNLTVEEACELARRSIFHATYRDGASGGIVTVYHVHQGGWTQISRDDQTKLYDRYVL
Description: Trypanosoma cruzi proteasome chymotrypsin-like activity (TcProtChymo) assay. Further: in the data most compounds retested in dose-response had high values. In kind it is functional. Conditions: 9.37 µM.

The species named for a further assay is Homo sapiens. Description: To identify inhibition of the IFN signalling (Jak-Stat) pathway via expression of an eGFP reporter gene under the control of an IFN-stimulated response element (ISRE) containing MxA promoter. In kind it is functional. As to conditions: 30 µM.
In assay [7] the target is T4, Tyrosyl-tRNA synthetase, putative (Trypanosoma cruzi (strain CL Brener)) (UniProt Q4DSP6).
T4 sequence (whole entry): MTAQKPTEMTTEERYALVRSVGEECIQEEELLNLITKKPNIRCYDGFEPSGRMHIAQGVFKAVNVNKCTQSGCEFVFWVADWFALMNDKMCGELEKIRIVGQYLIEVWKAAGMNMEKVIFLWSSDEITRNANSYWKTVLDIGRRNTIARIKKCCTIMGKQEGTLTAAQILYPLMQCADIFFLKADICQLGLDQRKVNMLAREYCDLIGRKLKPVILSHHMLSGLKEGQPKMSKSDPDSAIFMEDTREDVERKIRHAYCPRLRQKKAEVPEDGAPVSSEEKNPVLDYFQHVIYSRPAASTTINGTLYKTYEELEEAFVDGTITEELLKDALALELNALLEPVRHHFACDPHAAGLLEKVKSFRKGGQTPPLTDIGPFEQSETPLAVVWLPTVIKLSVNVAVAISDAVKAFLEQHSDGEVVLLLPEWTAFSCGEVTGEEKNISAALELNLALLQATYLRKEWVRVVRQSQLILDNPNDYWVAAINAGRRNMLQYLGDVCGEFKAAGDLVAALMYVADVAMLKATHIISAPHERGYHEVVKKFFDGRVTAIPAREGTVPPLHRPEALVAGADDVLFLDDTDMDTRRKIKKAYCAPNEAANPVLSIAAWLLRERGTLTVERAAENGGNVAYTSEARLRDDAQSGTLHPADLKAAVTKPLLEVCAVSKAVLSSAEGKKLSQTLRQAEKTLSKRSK
The assay can be described thus: Trypanosoma cruzi tyrosyl tRNA synthetase (TcYRS) _High Tyrosine SOP. Further: in the data most compounds retested in dose-response had high values. In kind it is functional. Conditions: 30 µM.

For assay [8], the target named is T4, Tyrosyl-tRNA synthetase, putative (Trypanosoma cruzi (strain CL Brener)). The assay can be described thus: Trypanosoma cruzi tyrosyl tRNA synthetase (TcYRS) SOP. Format: functional. As to conditions: 30 µM.
Assay [9] deals with Chromo domain-containing protein 1 (Saccharomyces cerevisiae (strain ATCC 204508 / S288c) (Baker's yeast)) (UniProt P32657). Description: ScCHD-1 Enzyme Inhibition Assay. Further: in the data most compounds retested in dose-response had high values. Format: functional. As to conditions: 30 µM.
Chromo domain-containing protein 1 (Saccharomyces cerevisiae (strain ATCC 204508 / S288c) (Baker's yeast)), sequence (P32657 whole entry, the tested form may be a part): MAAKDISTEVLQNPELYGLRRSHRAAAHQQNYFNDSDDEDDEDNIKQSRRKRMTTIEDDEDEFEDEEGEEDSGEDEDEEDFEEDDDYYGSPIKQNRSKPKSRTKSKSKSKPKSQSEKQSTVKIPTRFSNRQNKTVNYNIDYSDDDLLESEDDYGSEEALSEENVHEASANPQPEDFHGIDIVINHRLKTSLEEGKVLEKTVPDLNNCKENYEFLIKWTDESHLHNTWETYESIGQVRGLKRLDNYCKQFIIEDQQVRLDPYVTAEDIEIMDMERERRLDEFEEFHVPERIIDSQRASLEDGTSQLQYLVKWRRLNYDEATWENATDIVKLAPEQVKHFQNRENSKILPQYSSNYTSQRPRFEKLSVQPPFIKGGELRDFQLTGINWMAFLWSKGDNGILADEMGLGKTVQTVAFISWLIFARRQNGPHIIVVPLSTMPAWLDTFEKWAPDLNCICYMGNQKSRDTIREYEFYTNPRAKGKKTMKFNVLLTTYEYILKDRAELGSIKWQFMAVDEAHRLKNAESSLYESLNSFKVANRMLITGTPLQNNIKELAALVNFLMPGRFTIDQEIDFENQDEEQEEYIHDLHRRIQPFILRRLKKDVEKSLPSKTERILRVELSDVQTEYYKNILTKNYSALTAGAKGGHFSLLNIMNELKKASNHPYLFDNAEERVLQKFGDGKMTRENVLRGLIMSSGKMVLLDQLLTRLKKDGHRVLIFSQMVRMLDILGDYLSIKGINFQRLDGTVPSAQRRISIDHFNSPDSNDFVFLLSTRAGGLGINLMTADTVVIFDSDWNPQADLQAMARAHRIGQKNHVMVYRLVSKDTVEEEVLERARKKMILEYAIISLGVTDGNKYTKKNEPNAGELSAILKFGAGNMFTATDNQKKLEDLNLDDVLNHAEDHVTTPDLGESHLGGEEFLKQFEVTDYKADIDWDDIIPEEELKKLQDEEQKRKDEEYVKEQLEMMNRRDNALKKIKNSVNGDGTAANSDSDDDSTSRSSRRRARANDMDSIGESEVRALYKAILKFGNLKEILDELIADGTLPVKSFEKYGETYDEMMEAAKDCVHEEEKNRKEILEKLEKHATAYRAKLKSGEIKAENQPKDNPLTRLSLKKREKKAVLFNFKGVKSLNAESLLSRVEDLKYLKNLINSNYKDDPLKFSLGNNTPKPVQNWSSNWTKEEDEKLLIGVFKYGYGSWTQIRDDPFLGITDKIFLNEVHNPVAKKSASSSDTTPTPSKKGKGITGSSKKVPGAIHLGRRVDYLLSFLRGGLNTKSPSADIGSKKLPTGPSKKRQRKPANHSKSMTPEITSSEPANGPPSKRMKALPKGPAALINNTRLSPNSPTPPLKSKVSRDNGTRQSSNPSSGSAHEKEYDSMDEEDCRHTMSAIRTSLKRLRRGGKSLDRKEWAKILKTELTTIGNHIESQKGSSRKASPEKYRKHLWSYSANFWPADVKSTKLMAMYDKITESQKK

Structures are written as SMILES. For some of these results: Entries with a potency or affinity are not part of this list.

Protein translocase subunit SecA (Escherichia coli (strain K12)), sequence (P10408 whole entry): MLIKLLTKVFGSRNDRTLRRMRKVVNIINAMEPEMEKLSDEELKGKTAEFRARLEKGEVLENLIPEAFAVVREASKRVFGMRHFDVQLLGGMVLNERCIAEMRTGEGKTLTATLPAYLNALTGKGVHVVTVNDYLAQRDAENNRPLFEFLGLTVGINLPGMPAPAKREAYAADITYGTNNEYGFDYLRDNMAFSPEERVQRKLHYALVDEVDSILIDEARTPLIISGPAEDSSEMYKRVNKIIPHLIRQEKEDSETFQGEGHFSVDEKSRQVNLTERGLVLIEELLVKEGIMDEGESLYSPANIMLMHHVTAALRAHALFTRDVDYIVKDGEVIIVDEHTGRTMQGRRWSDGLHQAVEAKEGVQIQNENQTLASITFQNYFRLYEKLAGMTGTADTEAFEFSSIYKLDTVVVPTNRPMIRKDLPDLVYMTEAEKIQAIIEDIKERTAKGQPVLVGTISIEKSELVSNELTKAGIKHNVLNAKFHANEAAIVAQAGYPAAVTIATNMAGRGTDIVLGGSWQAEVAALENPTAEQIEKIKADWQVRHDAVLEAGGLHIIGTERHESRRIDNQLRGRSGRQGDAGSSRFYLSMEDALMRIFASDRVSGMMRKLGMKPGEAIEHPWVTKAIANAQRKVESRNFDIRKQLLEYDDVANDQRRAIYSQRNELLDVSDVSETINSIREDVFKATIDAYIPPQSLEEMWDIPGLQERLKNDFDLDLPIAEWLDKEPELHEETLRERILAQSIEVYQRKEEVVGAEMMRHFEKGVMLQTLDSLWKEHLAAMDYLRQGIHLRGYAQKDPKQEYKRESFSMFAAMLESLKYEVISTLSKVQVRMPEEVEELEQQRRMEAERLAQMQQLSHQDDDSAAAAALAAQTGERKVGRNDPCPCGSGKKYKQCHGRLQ

Consider `COCC1c2c(cnn2CC2CC2)CCN1Cc1nccs1` (stereo not drawn), for which the Percent Effect is -2.49% in [1]; 13.3% in assay [2]; -1.8% in [3]; 5.98% in [4]; -4.05% with Trypanosoma cruzi; -26% in assay [5]. Also, the Percent Effect in [6] was 12.1%; in the assay filed under Homo sapiens, -5.9%; in assay [7], 4.17%; in assay [8], 20%; in assay [9], -6.08%.
For `CCN1CCn2c(C)cnc2C12CCN(C(=O)CC(C)C)CC2`, the Percent Effect was -1.23% in assay [1]; 10.7% in assay [2]; 6.38% in [3]; -1.92% in [4]; -4.83% in the assay on Trypanosoma cruzi; -59% in [5]. The Percent Effect was 18.1% in assay [6]; 1.06% in the assay listed under Homo sapiens; 0% in [7]; 5% in assay [8]; -5.61% in assay [9].
`CCOc1ccc(Cl)cc1C1CCCN1` (stereo not drawn): the Percent Effect in assay [1] is -3.13%; in assay [2], 10.5%; in assay [3], 4%; in [4], 1.21%; in the assay with Trypanosoma cruzi, 3.21%; in assay [5] it was -11.8%. The Percent Effect in assay [6] was 13.5%; in the assay listed under Homo sapiens, 2.15%; in assay [7], 0%; in [8], 7.79%; in assay [9], -2.96%.
For the molecule `CCCNC(=O)C(C)NC(=O)CCc1ccccc1Br` (stereo not drawn), the Percent Effect in [1] is 0.82%; in [2], 4.17%; in assay [3] it was 3.58%; in assay [4], -5.62%; in the assay with Trypanosoma cruzi it was -9.43%; in [5], 4.42%. Further, the Percent Effect in assay [6] is 16.5%; in the assay listed under Homo sapiens, 8.51%; in [7], 0%; in [8], 5.13%; in assay [9], -1.03%.
With `Cc1noc(C)c1-c1cncc(C2CCCN2Cc2ccncc2)n1` (stereo not drawn), the Percent Effect came to 1.38% in assay [1]; 1.35% in assay [2]; 12% in assay [3]; 8.81% in assay [4]; 0.79% in the assay on Trypanosoma cruzi; 0.696% in assay [5]. In addition, the Percent Effect was 6.08% in assay [6]; 32.8% in the assay filed under Homo sapiens; 2.15% in assay [7]; 1.3% in [8]; -9.13% in [9].
Regarding `CN1C(=O)CC(c2cnn(C)c2)C12CCN(C(=O)C1CC=CC1)CC2` (stereo not drawn), the Percent Effect in [1] is -3.3%; in [2], -2.7%; in assay [3], 6.7%; in assay [4], 5.51%; in the assay on Trypanosoma cruzi it was -2.25%; in assay [5] it was -2.23%. Also, the Percent Effect in assay [6] was 7.2%; in the assay listed under Homo sapiens, -12.6%; in assay [7], -1.08%; in [8], -2.56%; in [9] it was 9.24%.
Consider `CNC(=O)C1Cn2ccnc2C2(CCN(Cc3cccc(C)n3)CC2)O1` (stereo not drawn), for which the Percent Effect in assay [1] was -2.65%; in [2] it was 2.7%; in assay [3] it was 2.26%; in [4], -4.02%; in the assay with Trypanosoma cruzi, -6.35%; in assay [5], -8.6%. In addition, the Percent Effect was determined as 9.41% in [6]; 0.488% in the assay listed under Homo sapiens; 4.32% in assay [7]; 10.3% in assay [8]; 0.265% in [9].
For `O=C1CC2(CCN(CC3CC3)C2)CN1c1cccc(F)c1` (stereo not drawn), the Percent Effect in assay [1] is -0.129%; in assay [2] it was 10.8%; in assay [3], -7.34%; in [4] it was 0.348%; with Trypanosoma cruzi it was -3.81%; in assay [5], 1.24%. For the same molecule, the Percent Effect was 4.38% in assay [6]; -6.1% in the assay listed under Homo sapiens; 3.23% in [7]; 11.1% in assay [8]; -0.923% in [9].

The values above are taken from ChEMBL document CHEMBL3988442, “University of Dundee, Small-Polar-MMV Screening Library” (2021).
